Assay results reported in PubChem BioAssay (EPA / NIEHS).
Inconclusive results are not listed. Activity calls are given as the source filed them. How the source made its calls, unless noted: active means hit-call score of the fitted dose curve at least 0.9, where 1 is the maximum; inactive means score below 0.9.

Columns and labels:
[1] = ATG_CMV_CIS: Attagene CIS-FACTORIAL HepG2 Assay for human CMV (Internal Marker) (AID 2282928); details: HepG2 CMV promoter reporter, transcription factor profiling; actives raise or lower the signal;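 further: endpoint acts as a background internal control marker rather than a target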
Summary of the method: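 HepG2 cells transiently transfected with multiple cis-regulated reporter units; 24 h compound exposure. Reporter mRNA quantified by RT-PCR, 6-FAM primer-extension labeling, HpaI digestion and capillary electrophoresis; bidirectional fitting against DMSO baseline.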

[2] = ATG_DR4_LXR_CIS: Attagene CIS-FACTORIAL HepG2 Assay for human Liver X Receptor (LXR), DR4 submotif (AID 2282929); details: HepG2 Attagene DR4 cis-reporter, mRNA transcription; actives raise or lower the signal
Summary of the method: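 Fluorescence intensity of labelled reporter cDNA fragments, separated by capillary electrophoresis, gives the signal. HepG2 cells bearing cis-regulated reporter constructs were treated 24 h; activity fitted bidirectionally relative to DMSO negative control.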

[3] = ATG_M_19_CIS: Attagene CIS-FACTORIAL HepG2 Assay for M19 Transcription Factor (Internal Marker) (AID 2282939); details: HepG2 Attagene CIS-FACTORIAL M19 internal marker reporter; actives raise or lower the signal
Summary of the method: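 HepG2 cells transiently transfected with cis-regulated multiplexed reporter units, dosed 24 h. Reporter mRNA quantified by RT-PCR and capillary electrophoresis; internal background marker fitted bidirectionally versus DMSO.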

[4] = molecular target: Hepatocyte nuclear factor 3-beta (Homo sapiens) (UniProt Q9Y261); assay: ATG_FoxA2_CIS: Attagene CIS-FACTORIAL HepG2 Assay for human Forkhead box A2 (FOXA2) (AID 2282942); details: HepG2 cis-reporter transcription factor activity, 24 h; actives raise or lower the signal
Summary of the method: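 Reporter transcript induction is measured by fluorescence after capillary electrophoresis of RT-PCR products from HepG2 cells exposed 24 h. Cis-regulated reporter units report endogenous factor activity; curves fitted both directions against DMSO.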

[5] = molecular target: Hepatocyte nuclear factor 6 (Homo sapiens) (UniProt Q9UBC0); assay: ATG_HNF6_CIS: Attagene CIS-FACTORIAL HepG2 Assay for human Hepatocyte Nuclear Factor 6 (HNF6) (AID 2282952); details: HepG2 Attagene cis-factorial HNF6 reporter transcription; actives raise or lower the signal
Summary of the method: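 HepG2 cells transiently transfected with cis-element-driven multiplexed reporter units measuring endogenous transcription factor activity. After 24 h exposure, reporter mRNA quantified by RT-PCR, FAM-labelled fragments and capillary electrophoresis; bidirectional fitting versus DMSO.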

[6] = molecular target: Heat shock factor protein 1 (Homo sapiens) (UniProt Q00613); assay: ATG_HSE_CIS: Attagene CIS-FACTORIAL HepG2 Assay for human Heat Shock Transcription Factor 1 (HSE) (AID 2282953); details: HepG2 HSE cis-reporter, Attagene RNA transcription; actives raise or lower the signal
Summary of the method: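 HepG2 cells transfected with cis-promoter reporter units sensing endogenous transcription factor activity; reporter mRNA quantified 24 h post-dose by RT-PCR and capillary electrophoresis of 6-FAM-labelled products. Bidirectional fitting against DMSO.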

[7] = ATG_RORE_CIS: Attagene CIS-FACTORIAL HepG2 Assay for human RAR-related Orphan Receptor Element (RORE) (AID 2282959); details: HepG2 Attagene cis-factorial RORE reporter, mRNA; actives raise or lower the signal
Summary of the method: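 Endogenous factor activity at a cis response element is read as reporter transcript levels in HepG2 cells, 24 h post-dose. Transcripts are quantified by RT-PCR with capillary electrophoresis, and data fitted in both directions against DMSO.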

[8] = ATG_TA_CIS: Attagene CIS-FACTORIAL HepG2 Assay for human TA Basal Promoter (AID 2282964); details: HepG2 Attagene CIS-factorial TA basal promoter reporter; actives raise or lower the signal
Summary of the method: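 HepG2 cells transiently transfected with multiple reporter units under cis promoter elements, reporting endogenous transcription factor activity; this endpoint tracks the TA basal promoter as background control. Reporter mRNA after 24 h dosing measured by RT-PCR/capillary electrophoresis; bidirectional fits versus DMSO.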

[9] = ATG_TGFb_CIS: Attagene CIS-FACTORIAL HepG2 Assay for human Transforming Growth Factor (TGF) (AID 2282967); details: HepG2 Attagene CIS TGFb reporter, mRNA transcription; actives raise or lower the signal
Summary of the method: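 HepG2 cells transiently transfected with cis-promoter-driven multiple reporter units measure endogenous TF activity; reporter mRNA quantified at 24 h by RT-PCR, FAM labeling, HpaI digestion and capillary electrophoresis. Bidirectional fit vs DMSO.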

[10] = ATG_VDRE_CIS: Attagene CIS-FACTORIAL HepG2 Assay for human Vitamin D Receptor Element (VDRE) (AID 2282968); details: HepG2 VDRE cis-reporter transcription, actives raise or lower the signal
Summary of the method: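 Reporter mRNA induction, quantified by capillary electrophoresis of fluorescently labelled RT-PCR products, was read 24 h after dosing HepG2 cells carrying transiently transfected cis-regulated reporter units; gain or loss relative to DMSO.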

[11] = ATG_M_06_TRANS: Attagene TRANS-FACTORIAL HepG2 Assay for M06 Transcription Factor (Internal Marker) (AID 2282983; active means hit-call score of the fitted dose curve at least 0.9, where 1 is the maximum); details: HepG2 Attagene TRANS M06 internal marker reporter
Summary of the method: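 HepG2 cells transiently transfected with GAL4-UAS multiple reporter units, dosed 24 h. Reporter RNA reverse-transcribed, PCR-amplified, 6-FAM-labeled, HpaI-digested and quantified by capillary electrophoresis; this internal-marker signal fitted upward relative to DMSO.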

[12] = ATG_NFI_CIS: Attagene CIS-FACTORIAL HepG2 Assay for human Nuclear Factor I (NFI) (AID 2282989); details: HepG2 cis-regulatory reporter, NFI response element transcription; actives raise or lower the signal
Summary of the method: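 Endogenous TF activity in HepG2 cells transiently transfected with cis-element-driven multiplexed reporter units, read 24 h after dosing. Reporter mRNA quantified by RT-PCR, 6-FAM labelling, HpaI digestion and capillary electrophoresis; bidirectional fit versus DMSO.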

[13] = molecular target: Myc proto-oncogene protein (Homo sapiens) (UniProt P01106); assay: ATG_Myc_CIS: Attagene CIS-FACTORIAL HepG2 Assay for human Myelocytomatosis (Myc) Proto-Oncogene Transcription Factor (AID 2282990); details: HepG2, Attagene cis-reporter transcription factor activity; actives raise or lower the signal
Summary of the method: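 After 24 h chemical treatment of HepG2 cells carrying multiplexed cis-regulated reporter constructs, reporter transcripts quantified by RT-PCR and capillary electrophoresis of fluorescent fragments. Gain or loss fitted against DMSO baseline.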

[14] = ATG_NRF2_ARE_CIS: Attagene CIS-FACTORIAL HepG2 Assay for human Nuclear Factor Erythroid 2 Related Factor 2 (NFR2) response to Antioxidant Response Elements (ARE) (AID 2282992); details: HepG2 Attagene ARE/NRF2 reporter, transcription factor activity; actives raise or lower the signal;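 on AC50: reporter mRNA level measured by RT-PCR and capillary electrophoresis fluorescence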
Summary of the method: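 HepG2 cells transiently transfected with multiplexed cis-regulated reporter transcription units measure endogenous transcription factor activity. Reporter mRNA at 24 h is quantified by RT-PCR, fluorescent labelling and capillary electrophoresis, with bidirectional fitting relative to DMSO.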

[15] = molecular target: Cellular tumor antigen p53 (Homo sapiens) (UniProt P04637); assay: ATG_p53_CIS: Attagene CIS-FACTORIAL HepG2 Assay for human p53 Transcription Factor (AID 2282994); details: HepG2 p53 cis-element reporter, Attagene mRNA; actives raise or lower the signal
Summary of the method: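 HepG2 cells transiently transfected with multiplexed cis-regulated reporter transcription units read endogenous TF activity. After 24 h compound exposure, reporter mRNA was quantified by RT-PCR, fluorescent labelling, HpaI digestion and capillary electrophoresis; bidirectional fits versus DMSO baseline.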

[16] = molecular target: Nuclear receptor subfamily 1 group I member 2 (Homo sapiens) (UniProt O75469); assay: ATG_PXR_TRANS: Attagene TRANS-FACTORIAL HepG2 Assay for human Pregnane X Receptor (PXR) (AID 2283008; active means hit-call score of the fitted dose curve at least 0.9, where 1 is the maximum)
Summary of the method: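 HepG2 cells transiently transfected with multiple reporter units, here a PXR-GAL4 chimera driving a GAL4-UAS reporter; 24 h compound exposure. Reporter mRNA measured by RT-PCR, FAM labelling and capillary electrophoresis; gain of signal fitted against DMSO baseline.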

[17] = molecular target: Transcription factor E2F1 (Homo sapiens) (UniProt Q01094); assay: ATG_E2F_CIS: Attagene CIS-FACTORIAL HepG2 Assay for human E2F Transcription Factor 1 (AID 2282935); details: HepG2 Attagene cis-reporter, E2F reporter RNA transcripts; actives raise or lower the signal
Summary of the method: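 Cis-element reporter mRNA induction in transiently transfected HepG2, 24 h exposure. Activity fitted in both directions relative to DMSO negative control.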

[18] = ATG_ISRE_CIS: Attagene CIS-FACTORIAL HepG2 Assay for human Interferon Regulatory Factor 1 (IRF1) binding to an Interferon-Stimulated Response Element (ISRE) (AID 2282948); details: HepG2 ISRE cis-reporter (Attagene), mRNA transcription readout; actives raise or lower the signal
Summary of the method: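 HepG2 cells transiently transfected with multiplexed cis-promoter reporter units; after 24 h compound exposure, reporter mRNA quantified by RT-PCR, FAM labelling, HpaI digestion and capillary electrophoresis. Bidirectional fit versus DMSO baseline.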

[19] = molecular target: Hypoxia-inducible factor 1-alpha (Homo sapiens) (UniProt Q16665); assay: ATG_HIF1a_CIS: Attagene CIS-FACTORIAL HepG2 Assay for human Hypoxia Inducible Factor 1 (HIF1A) (AID 2282951); details: HepG2 Attagene cis-factorial HIF1a reporter transcription; actives raise or lower the signal
Summary of the method: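 Fluorescence intensity of capillary-separated, 6-FAM-labelled reporter amplicons gives mRNA induction in HepG2 cells carrying transfected cis-promoter reporter units; cells exposed 24 h, responses fitted up or down from DMSO.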

[20] = ATG_Sox_CIS: Attagene CIS-FACTORIAL HepG2 Assay for human SRY-box transcription factor (SOX) (AID 2282960); details: HepG2 Attagene cis-factorial SOX reporter, mRNA; actives raise or lower the signal
Summary of the method: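 Measures mRNA induction of a SOX1-associated reporter in HepG2 after 24 h dosing. Fluorescently labelled RT-PCR fragments are separated by capillary electrophoresis, and gain or loss relative to DMSO control is fitted.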

Measured: AC50

Sequence of Myc proto-oncogene protein (Homo sapiens) (P01106 whole entry, looked up, the tested form may be a part): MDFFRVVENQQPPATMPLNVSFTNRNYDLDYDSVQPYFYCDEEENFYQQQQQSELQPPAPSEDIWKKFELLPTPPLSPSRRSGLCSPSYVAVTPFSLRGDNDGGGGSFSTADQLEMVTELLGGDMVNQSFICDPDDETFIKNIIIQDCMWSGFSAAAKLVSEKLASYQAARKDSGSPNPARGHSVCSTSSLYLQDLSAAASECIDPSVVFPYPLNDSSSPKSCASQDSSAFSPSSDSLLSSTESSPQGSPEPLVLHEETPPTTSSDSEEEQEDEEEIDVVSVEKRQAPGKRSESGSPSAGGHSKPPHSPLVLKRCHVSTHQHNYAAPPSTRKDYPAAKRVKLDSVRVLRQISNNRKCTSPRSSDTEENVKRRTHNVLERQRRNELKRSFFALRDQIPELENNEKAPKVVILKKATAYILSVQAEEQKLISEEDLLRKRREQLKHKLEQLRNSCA
Sequence of Nuclear receptor subfamily 1 group I member 2 (Homo sapiens) (O75469 whole entry, looked up, the tested form may be a part): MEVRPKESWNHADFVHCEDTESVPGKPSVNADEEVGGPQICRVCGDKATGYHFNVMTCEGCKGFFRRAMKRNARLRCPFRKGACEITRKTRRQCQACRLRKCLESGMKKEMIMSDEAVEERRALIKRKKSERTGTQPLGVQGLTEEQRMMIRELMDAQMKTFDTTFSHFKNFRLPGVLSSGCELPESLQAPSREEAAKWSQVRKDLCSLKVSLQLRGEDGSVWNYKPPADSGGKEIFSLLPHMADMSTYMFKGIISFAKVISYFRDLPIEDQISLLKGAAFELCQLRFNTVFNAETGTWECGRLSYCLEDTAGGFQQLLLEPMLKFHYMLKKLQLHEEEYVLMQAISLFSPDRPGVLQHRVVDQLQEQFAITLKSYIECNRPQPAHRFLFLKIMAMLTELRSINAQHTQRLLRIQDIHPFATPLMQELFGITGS
Sequence of Heat shock factor protein 1 (Homo sapiens) (Q00613 whole entry, looked up): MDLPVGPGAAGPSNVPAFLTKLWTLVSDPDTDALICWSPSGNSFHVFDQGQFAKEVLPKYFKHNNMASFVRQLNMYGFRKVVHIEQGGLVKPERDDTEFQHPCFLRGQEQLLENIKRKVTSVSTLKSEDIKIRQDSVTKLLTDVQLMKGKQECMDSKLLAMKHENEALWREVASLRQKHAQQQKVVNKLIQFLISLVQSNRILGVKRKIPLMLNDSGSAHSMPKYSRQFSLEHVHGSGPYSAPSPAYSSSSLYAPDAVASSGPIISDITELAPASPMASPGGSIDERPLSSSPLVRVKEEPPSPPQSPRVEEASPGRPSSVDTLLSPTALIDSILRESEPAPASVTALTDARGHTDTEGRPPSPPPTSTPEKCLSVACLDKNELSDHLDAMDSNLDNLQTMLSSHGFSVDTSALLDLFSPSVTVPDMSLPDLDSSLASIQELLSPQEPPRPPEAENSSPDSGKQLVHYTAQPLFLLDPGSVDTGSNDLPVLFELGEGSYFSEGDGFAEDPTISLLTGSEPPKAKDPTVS
Sequence of Hypoxia-inducible factor 1-alpha (Homo sapiens) (Q16665 whole entry, looked up): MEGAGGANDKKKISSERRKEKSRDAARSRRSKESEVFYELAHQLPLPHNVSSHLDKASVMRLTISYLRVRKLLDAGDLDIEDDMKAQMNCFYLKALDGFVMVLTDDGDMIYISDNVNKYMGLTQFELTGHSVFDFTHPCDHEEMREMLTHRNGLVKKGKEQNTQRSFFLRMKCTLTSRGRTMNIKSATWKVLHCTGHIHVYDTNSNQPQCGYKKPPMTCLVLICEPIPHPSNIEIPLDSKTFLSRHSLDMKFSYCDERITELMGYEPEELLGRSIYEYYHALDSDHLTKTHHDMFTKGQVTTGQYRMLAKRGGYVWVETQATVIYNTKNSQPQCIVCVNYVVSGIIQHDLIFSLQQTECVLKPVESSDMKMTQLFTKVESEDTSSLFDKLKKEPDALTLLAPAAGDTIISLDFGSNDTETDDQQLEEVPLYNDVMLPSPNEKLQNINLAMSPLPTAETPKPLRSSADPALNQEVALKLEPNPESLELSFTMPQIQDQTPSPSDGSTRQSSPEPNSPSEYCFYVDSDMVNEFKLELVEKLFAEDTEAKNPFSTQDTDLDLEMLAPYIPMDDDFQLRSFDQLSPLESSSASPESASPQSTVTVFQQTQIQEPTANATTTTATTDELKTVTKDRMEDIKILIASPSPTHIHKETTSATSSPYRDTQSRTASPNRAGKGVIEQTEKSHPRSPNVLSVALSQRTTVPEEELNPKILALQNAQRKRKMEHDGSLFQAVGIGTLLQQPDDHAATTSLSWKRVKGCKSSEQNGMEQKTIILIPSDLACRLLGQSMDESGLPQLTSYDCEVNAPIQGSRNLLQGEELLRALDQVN
Sequence of Hepatocyte nuclear factor 3-beta (Homo sapiens) (Q9Y261 whole entry, looked up): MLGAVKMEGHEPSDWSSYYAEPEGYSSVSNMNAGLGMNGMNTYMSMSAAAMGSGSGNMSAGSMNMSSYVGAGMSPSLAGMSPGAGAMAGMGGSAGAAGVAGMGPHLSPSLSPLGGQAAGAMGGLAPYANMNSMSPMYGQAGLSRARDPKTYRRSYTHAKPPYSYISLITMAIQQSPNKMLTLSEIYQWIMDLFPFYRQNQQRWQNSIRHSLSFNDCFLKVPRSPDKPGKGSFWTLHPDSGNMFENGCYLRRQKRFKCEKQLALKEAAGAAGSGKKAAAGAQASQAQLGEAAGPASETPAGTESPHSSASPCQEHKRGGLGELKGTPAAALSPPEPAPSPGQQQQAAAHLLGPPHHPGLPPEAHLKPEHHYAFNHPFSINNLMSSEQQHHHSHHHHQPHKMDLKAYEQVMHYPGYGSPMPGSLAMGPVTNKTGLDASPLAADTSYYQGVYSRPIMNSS
Sequence of Cellular tumor antigen p53 (Homo sapiens) (P04637 whole entry, looked up): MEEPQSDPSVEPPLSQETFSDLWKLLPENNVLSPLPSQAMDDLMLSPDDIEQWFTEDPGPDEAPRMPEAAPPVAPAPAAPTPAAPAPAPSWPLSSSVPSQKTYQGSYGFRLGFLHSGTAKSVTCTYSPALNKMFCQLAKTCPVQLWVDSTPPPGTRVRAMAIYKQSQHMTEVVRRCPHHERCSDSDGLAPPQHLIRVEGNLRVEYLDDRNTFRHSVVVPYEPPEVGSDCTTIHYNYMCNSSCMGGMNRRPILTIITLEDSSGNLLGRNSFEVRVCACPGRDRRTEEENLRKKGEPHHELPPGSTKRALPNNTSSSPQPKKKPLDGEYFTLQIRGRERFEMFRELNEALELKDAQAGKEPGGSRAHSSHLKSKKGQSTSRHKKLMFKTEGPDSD
Sequence of Hepatocyte nuclear factor 6 (Homo sapiens) (Q9UBC0 whole entry, looked up, the tested form may be a part): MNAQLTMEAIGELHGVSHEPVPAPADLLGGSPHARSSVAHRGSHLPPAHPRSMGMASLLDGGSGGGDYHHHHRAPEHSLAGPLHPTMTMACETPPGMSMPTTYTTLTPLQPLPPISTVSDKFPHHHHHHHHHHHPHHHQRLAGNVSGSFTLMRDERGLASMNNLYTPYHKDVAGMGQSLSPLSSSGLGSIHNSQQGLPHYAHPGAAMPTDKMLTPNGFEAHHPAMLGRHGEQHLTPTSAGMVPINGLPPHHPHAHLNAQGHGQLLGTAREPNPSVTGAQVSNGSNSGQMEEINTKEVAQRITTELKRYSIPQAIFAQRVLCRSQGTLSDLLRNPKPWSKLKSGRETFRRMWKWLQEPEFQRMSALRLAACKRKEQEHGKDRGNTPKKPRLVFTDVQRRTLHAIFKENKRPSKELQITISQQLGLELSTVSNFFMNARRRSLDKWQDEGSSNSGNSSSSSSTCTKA
Sequence of Transcription factor E2F1 (Homo sapiens) (Q01094 whole entry, looked up): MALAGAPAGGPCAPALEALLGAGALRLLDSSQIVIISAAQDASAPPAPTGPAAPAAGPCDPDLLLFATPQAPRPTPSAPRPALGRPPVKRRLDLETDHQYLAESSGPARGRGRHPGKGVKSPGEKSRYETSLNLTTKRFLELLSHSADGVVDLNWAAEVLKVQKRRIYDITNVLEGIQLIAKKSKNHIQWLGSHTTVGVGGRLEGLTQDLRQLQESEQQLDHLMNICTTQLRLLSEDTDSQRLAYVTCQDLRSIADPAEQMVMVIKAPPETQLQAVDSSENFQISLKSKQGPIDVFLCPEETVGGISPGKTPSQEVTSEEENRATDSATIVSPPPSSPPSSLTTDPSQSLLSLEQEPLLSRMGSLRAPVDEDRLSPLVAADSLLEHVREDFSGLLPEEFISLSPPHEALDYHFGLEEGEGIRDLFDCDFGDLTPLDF

c1ccc(CNc2ncnc3nc[nH]c23)cc1
not listed: [17] | [18] | [19] | [20]
inactive: all other assays above

CC/C=C\CC1=C(C)CCC1=O
active: [14] 35.9 µM
not listed: [8] | [11]
inactive: all other assays above

CC(=O)OC(C)(C)Cc1ccccc1
not listed: [3] | [17]
inactive: all other assays above

CC(C)(Oc1ccc(Cl)cc1)C(=O)O
not listed: [11] | [18] | [19] | [20]
inactive: all other assays above

CC(C)CC(=O)CC(C)C
not listed: [3] | [18]
inactive: all other assays above

Cc1cc(-n2nc3ccc(Cl)cc3n2)c(O)c(C(C)(C)C)c1
not listed: [17]
inactive: all other assays above

Cc1ccccc1S(=O)(=O)O
active: [20] 27 µM
not listed: [1] | [8] | [10] | [16]
inactive: all other assays above
